# Data taken from ChEMBL document CHEMBL3988442, “University of Dundee, Small-Polar-MMV Screening Library” (2021).
# For some assays here: Entries with a potency or affinity are not part of this list.
# Experiments:
# Design in all cases: scale not given: direction of the effect not stated beside the values
# [1] = biological target: Protein translocase subunit SecA (Escherichia coli (strain K12)) (UniProt P10408); experiment: Assay to Identify E. coli SecA ATPase Inhibitors; assay type: functional; details: 30 µM
# Sequence of Protein translocase subunit SecA (Escherichia coli (strain K12)) (P10408 whole entry): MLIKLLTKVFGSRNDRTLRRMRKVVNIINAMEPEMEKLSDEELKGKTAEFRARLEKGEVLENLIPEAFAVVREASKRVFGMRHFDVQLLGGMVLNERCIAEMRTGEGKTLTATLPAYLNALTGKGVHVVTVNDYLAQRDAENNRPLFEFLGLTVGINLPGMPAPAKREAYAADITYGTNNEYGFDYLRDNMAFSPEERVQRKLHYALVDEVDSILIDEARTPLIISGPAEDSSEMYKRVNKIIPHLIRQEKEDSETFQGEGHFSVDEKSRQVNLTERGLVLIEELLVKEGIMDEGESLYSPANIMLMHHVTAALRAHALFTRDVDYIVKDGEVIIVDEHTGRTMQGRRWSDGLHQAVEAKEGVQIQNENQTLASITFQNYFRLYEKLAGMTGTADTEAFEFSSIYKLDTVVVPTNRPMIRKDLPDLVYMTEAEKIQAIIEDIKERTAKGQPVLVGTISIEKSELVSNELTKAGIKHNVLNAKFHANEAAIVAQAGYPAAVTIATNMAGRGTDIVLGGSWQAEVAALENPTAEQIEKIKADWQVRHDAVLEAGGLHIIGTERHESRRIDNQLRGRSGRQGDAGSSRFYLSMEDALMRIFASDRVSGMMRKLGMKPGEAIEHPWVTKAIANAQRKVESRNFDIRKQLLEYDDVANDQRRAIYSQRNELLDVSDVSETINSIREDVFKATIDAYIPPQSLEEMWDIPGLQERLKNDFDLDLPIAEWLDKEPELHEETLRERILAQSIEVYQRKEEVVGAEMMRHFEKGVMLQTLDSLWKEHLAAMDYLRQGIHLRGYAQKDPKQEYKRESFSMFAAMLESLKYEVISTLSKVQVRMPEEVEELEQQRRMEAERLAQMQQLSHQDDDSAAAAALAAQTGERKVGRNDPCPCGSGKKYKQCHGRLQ
# [2] = biological target: T1, Ubiquitin-activating enzyme e1, putative (Leishmania donovani (strain BPK282A1)) (UniProt E9BSI1); experiment: Leishmania donovani Ubiquitin Activating Enzyme (LdE1); assay type: functional; details: 30 µM
# T1 sequence (whole entry): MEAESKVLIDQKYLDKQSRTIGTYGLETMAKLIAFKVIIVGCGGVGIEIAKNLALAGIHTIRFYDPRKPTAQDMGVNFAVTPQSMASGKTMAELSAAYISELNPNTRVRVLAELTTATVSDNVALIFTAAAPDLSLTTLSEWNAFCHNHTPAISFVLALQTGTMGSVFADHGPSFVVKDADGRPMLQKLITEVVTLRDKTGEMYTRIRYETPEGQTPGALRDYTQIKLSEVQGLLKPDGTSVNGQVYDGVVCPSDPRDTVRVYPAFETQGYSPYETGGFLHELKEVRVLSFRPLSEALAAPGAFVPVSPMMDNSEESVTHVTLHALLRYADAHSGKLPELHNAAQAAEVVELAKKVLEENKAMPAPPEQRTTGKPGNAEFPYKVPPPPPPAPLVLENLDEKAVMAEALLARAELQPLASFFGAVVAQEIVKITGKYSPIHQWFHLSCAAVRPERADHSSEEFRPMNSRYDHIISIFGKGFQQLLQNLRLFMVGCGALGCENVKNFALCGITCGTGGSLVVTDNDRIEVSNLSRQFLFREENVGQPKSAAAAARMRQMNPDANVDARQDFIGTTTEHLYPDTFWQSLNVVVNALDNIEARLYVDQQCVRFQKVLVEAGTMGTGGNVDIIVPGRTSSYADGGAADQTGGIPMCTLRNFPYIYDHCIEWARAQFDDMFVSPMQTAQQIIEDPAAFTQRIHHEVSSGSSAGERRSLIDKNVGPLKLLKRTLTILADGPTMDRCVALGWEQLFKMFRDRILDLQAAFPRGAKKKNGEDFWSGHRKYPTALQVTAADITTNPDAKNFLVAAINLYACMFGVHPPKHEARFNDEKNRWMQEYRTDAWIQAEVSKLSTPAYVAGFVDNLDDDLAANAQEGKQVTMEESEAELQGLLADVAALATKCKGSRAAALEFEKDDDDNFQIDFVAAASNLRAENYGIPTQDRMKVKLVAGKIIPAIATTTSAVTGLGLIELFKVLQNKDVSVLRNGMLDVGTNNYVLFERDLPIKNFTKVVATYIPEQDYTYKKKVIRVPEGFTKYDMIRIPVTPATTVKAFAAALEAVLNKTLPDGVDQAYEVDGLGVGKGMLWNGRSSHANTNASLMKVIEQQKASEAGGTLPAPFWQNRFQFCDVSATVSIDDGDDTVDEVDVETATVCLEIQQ
# [3] = biological target: AMP-activated protein kinase, AMPK (Homo sapiens) (UniProt P54646+O43741+P54619+Q9UGJ0+Q9Y478+Q13131+Q9UGI9); experiment: AMP-dependent Kinase enzyme assay. An in vitro enzyme assay that detects ADP turnover that is directly proportional to AMPK activity. This uses naive AMPK that is activated during the assay with MK-8722; assay type: functional; details: 30 µM
# [4] = biological target: Sialic acid-binding Ig-like lectin 9 (Homo sapiens) (UniProt Q9Y336); experiment: Hs-Siglec9 ALPHAscreen SOP 20170721; details: 10 µM
# Sequence of Sialic acid-binding Ig-like lectin 9 (Homo sapiens) (Q9Y336 whole entry): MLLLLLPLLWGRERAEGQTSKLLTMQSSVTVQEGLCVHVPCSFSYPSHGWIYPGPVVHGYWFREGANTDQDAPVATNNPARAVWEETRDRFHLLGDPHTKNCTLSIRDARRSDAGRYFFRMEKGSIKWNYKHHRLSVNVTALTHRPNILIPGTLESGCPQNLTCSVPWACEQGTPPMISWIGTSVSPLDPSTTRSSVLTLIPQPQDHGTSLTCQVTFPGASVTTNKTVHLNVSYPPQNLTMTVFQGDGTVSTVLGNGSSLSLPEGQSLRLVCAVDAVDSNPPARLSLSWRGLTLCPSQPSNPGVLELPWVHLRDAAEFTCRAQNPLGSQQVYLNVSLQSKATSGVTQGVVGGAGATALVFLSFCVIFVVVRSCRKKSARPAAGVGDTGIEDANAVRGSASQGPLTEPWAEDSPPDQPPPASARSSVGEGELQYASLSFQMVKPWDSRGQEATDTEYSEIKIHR
# Trypanosoma cruzi = experiment: Trypanosoma cruzi phosphomannomutase and mannose-1-phosphate guanylyltransferase assay; assay type: functional; details: 10 µM
# [5] = biological target: T2, Arginase-2, mitochondrial (Homo sapiens) (UniProt P78540); experiment: in vitro enzyme assay to detect the production of urea directly proportional to the activity of Arginase II; assay type: functional; details: 33.3 µM; also: in the data most compounds retested in dose-response had high values
# T2 sequence (whole entry): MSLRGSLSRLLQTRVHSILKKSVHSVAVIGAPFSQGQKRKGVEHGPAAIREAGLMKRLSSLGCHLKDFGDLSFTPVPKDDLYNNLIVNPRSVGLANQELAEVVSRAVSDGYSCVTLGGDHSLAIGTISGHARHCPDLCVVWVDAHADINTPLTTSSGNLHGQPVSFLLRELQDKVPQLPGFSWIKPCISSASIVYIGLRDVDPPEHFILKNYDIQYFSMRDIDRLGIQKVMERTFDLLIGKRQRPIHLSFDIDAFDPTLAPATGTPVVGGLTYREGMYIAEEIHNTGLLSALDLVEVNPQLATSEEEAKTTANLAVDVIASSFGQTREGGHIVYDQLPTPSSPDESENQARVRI
# [6] = biological target: T3, Proteasome subunit beta (Trypanosoma cruzi) (UniProt O96673); experiment: Trypanosoma cruzi proteasome chymotrypsin-like activity (TcProtChymo) assay.; also: in the data most compounds retested in dose-response had high values; assay type: functional; details: 9.37 µM
# T3 sequence (whole entry): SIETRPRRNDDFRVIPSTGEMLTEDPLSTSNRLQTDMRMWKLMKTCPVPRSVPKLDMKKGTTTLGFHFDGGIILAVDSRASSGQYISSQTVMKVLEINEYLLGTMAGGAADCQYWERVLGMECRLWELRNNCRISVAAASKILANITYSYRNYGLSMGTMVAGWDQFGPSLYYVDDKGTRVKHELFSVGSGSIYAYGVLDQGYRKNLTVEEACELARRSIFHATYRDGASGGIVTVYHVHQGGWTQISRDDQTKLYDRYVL
# Homo sapiens = organism: Homo sapiens; experiment: To identify inhibition of the IFN signalling (Jak-Stat) pathway via expression of an eGFP reporter gene under the control of an IFN-stimulated response element (ISRE) containing MxA promoter.; assay type: functional; details: 30 µM
# [7] = biological target: T4, Tyrosyl-tRNA synthetase, putative (Trypanosoma cruzi (strain CL Brener)) (UniProt Q4DSP6); experiment: Trypanosoma cruzi tyrosyl tRNA synthetase (TcYRS) _High Tyrosine SOP; assay type: functional; details: 30 µM; also: in the data most compounds retested in dose-response had high values
# T4 sequence (whole entry): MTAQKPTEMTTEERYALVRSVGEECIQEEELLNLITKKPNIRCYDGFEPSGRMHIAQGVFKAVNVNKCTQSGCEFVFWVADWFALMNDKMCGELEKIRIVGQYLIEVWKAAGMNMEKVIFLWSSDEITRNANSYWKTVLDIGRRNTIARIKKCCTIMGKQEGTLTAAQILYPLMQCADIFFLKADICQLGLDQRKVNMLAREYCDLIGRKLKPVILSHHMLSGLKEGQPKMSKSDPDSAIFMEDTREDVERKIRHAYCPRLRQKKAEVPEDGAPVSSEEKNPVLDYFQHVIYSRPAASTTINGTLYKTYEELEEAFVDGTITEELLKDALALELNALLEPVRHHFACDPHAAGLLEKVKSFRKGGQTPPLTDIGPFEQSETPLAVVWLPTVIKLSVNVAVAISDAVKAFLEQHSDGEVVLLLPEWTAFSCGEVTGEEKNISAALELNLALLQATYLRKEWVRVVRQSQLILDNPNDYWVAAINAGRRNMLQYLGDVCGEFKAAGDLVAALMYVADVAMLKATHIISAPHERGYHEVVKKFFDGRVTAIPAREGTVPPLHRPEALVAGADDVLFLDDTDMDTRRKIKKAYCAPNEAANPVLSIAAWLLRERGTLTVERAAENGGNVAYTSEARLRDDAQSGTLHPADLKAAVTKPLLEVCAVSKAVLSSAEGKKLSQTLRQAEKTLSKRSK
# [8] = biological target: T4, Tyrosyl-tRNA synthetase, putative (Trypanosoma cruzi (strain CL Brener)); experiment: Trypanosoma cruzi tyrosyl tRNA synthetase (TcYRS) SOP; assay type: functional; details: 30 µM
# [9] = biological target: Chromo domain-containing protein 1 (Saccharomyces cerevisiae (strain ATCC 204508 / S288c) (Baker's yeast)) (UniProt P32657); experiment: ScCHD-1 Enzyme Inhibition Assay; assay type: functional; details: 30 µM; also: in the data most compounds retested in dose-response had high values
# Sequence of Chromo domain-containing protein 1 (Saccharomyces cerevisiae (strain ATCC 204508 / S288c) (Baker's yeast)) (P32657 whole entry, the tested form may be a part): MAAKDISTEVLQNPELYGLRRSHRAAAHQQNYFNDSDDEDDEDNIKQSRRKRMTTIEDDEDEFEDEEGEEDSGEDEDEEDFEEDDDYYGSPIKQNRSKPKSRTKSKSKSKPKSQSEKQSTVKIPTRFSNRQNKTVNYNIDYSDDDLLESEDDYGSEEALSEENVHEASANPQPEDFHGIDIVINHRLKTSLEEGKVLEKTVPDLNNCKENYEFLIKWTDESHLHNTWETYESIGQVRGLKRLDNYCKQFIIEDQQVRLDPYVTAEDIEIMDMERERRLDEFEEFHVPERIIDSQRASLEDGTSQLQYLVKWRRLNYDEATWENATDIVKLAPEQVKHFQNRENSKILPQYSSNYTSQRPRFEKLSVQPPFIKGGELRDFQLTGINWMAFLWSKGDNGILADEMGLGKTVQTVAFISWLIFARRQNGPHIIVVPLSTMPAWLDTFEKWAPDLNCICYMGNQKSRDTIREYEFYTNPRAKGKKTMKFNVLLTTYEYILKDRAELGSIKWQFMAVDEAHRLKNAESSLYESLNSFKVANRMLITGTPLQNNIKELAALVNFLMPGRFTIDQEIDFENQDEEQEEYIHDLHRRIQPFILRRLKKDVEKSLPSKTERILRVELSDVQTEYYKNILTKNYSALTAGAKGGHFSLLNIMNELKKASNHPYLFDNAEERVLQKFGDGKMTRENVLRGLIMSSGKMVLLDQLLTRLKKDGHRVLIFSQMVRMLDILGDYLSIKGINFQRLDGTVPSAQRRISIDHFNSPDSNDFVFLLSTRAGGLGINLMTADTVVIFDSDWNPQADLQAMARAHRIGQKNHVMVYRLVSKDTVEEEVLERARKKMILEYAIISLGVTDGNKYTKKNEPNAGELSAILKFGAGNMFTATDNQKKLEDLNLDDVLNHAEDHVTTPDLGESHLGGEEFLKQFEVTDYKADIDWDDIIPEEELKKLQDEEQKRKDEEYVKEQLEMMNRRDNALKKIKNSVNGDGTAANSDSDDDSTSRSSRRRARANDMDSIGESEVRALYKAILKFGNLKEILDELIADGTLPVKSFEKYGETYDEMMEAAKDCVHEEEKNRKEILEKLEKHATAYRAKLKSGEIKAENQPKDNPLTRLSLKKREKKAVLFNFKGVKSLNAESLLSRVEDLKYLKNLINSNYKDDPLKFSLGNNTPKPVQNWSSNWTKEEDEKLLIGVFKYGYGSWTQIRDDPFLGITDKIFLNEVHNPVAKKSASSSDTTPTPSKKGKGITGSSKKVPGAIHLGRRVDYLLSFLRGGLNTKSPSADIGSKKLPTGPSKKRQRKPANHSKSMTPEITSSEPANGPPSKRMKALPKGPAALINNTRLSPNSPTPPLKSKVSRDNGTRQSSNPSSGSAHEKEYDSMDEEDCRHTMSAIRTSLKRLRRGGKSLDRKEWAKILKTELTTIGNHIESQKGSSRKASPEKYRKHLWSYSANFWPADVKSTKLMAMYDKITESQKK
SMILES,Percent Effect [1],Percent Effect [2],Percent Effect [3],Percent Effect [4],Percent Effect (Trypanosoma cruzi),Percent Effect [5],Percent Effect [6],Percent Effect (Homo sapiens),Percent Effect [7],Percent Effect [8],Percent Effect [9]
CC1CCN(S(=O)(=O)NCC2CCOc3ccccc3C2)CC1 (configuration not stated),-7.79%,2.6%,4.04%,4.95%,-2.46%,-8.28%,6.16%,23.1%,0%,3.7%,-0.0656%
NC(=O)C1CCN(c2nc3nccc(-c4ccccn4)c3c(=O)[nH]2)CC1,-4.8%,18.4%,0.528%,-4.82%,0.0974%,-2.37%,22%,2.93%,8.51%,23.4%,7.17%
Cc1cc2c(=O)n3c(nc2s1)CCN(C(=O)c1cnn(C)c1C)CC3,-6.2%,-17.6%,6.62%,5.04%,1.98%,-6.26%,9.83%,13%,5.38%,11.7%,-18.8%
CC(C)NC(=O)c1ccc2c(c1)nc1n2CCN(C(C)C)C1,-0.173%,4%,2.97%,4.16%,-5.11%,-13.2%,19.2%,-1.16%,6.35%,7.69%,-10.7%
Cc1ccc(CN2Cc3nnn(C)c3C(COCCN(C)C)C2)s1 (configuration not stated),-6.87%,2.7%,-1.39%,-1.89%,-5.57%,-3.72%,4.89%,15%,2.15%,8.64%,-3.26%
CCCC(=O)N1CCC(O)(Cn2c(CC)nc3ccccc3c2=O)CC1,-1.08%,17.6%,21.5%,-2.15%,3.16%,-1.16%,9.2%,17.3%,4.3%,3.9%,-6.13%
COCCc1noc(CN2CCN(CC(O)c3ccccc3)CC2)n1 (configuration not stated),-7.76%,6.33%,4.46%,-0.576%,-1.54%,1.07%,6.69%,12%,11.5%,10.1%,-14.9%
CC(C)c1nc(C2CCCN2CC(=O)N2CCNC2=O)no1 (configuration not stated),-3.33%,2.63%,-0.208%,-4.56%,5.26%,1.15%,1.34%,-5.94%,-0.49%,4.88%,-10.2%
CCC(=O)N1CCCC1c1nccnc1Nc1ncccn1 (configuration not stated),0.559%,-6.76%,18.4%,0.16%,-2.57%,-0.232%,-6.24%,-9.16%,1.07%,-3.9%,-6.85%
Cn1cnc(S(=O)(=O)N2CCCC2)c1Cl,-1.75%,4.17%,-5.49%,-0.277%,1.46%,13.2%,15.4%,-29.7%,3.16%,10.3%,-2.89%
CC(C)OCCOCc1cccc(NC(=O)NCc2ccccn2)c1,-5.4%,10.4%,0.256%,12%,6.79%,-24.8%,19.3%,-1.08%,2.15%,8.64%,-6.3%
Cn1cnnc1C1CCCN(C(=O)NCc2ccc3c(c2)OCO3)C1 (configuration not stated),-5.4%,-10.4%,-2.19%,-7.32%,3.43%,-12.8%,11.2%,-5.11%,9.52%,23.5%,-12.6%
Cc1nc(C)n(CC2CCCN2CC(=O)Nc2cc(C(C)C)no2)n1 (configuration not stated),-3.86%,18.4%,-3.35%,10.4%,1.03%,-0.36%,8.21%,22.5%,4.43%,16.1%,-3.86%
CC(C)C(=O)N1CCN(C(=O)c2cscn2)[C@H]2CS(=O)(=O)C[C@H]21,-2.31%,15.3%,-5.83%,5.33%,2.04%,4.42%,13.9%,-3.92%,3.16%,12.8%,-0.218%
C[S+]([O-])c1nncn1CC(=O)c1ccc2c(c1)CCO2 (configuration not stated),-5.7%,8.11%,-3.44%,36.4%,3.23%,26.6%,12.4%,-10.5%,3.23%,16.1%,-9.11%
COC(=O)c1cccc(C(=O)N2CCN(c3cccc(C)c3C)CC2)n1,-0.0243%,20.8%,-2.32%,0.218%,2.66%,0.645%,10.3%,87%,2.12%,11.5%,-9.48%
Cc1ccc(CN2C[C@@H]3COC[C@H](NS(C)(=O)=O)[C@@H]3C2)o1,-3.56%,13.3%,3.44%,-1.89%,-4.05%,-56.8%,7.86%,12.6%,4.17%,15%,-6.77%
CS(=O)(=O)NC1CCc2c(ccc(=O)n2CC2CC2)C1 (configuration not stated),-2.67%,10.7%,7.1%,2.38%,-3.54%,2.56%,10.7%,-2.08%,6.38%,14.1%,0.517%
CCc1cnc(CNc2ccc(C(=O)N3CCCC(C)C3)cc2C)o1 (configuration not stated),-1.36%,-5.2%,6.76%,-0.151%,-0.936%,-1.78%,8.78%,25.1%,-0.971%,0%,-5.54%
Cc1cnc(N2CCC3(CCCN(c4ccc(C)nn4)C3)C2)nc1 (configuration not stated),1.3%,11%,1.6%,7.43%,-6.35%,-21.6%,13.1%,33.6%,6.25%,13.6%,-5.51%
CCc1nc(CN2CCOC(Cn3nc(C)nc3C)C2)no1 (configuration not stated),-1.49%,23.7%,2.58%,-7.19%,-2.33%,4.32%,3.64%,5.43%,8.37%,18.5%,-6.23%
Cc1ccc(N2CCCC(NCc3cscn3)C2)nn1 (configuration not stated),-1.67%,13.5%,-43.1%,-1.8%,-1.04%,18.4%,11.3%,3.87%,12.3%,23.5%,-5.79%
